The source of these data is PubChem BioAssay (Tox21).

Each structure is given as a SMILES string. Unmarked numbers belong to inactive results. Records with an inconclusive call do not appear. Calls of active or inactive are those of the source. Unless noted, calls come from the whole dose curve; as a rule, active = well fitted curve in the direction sought with a large enough effect in the repeat runs; inconclusive = weak or mixed curves; inactive = no such curve, though single readings can be large; an effect the other way counts as inactive or inconclusive.

The nature of assay [1]: qHTS assay to identify small molecule agonists of H2AX (AID 1224845; active = well fitted activation curve with a large enough effect in the signal ratio in the repeat runs, not every such curve was filed as active; the % refers to the signal ratio). The procedure, abridged:
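Phospho-H2AX Ser139 measured by HTRF (ex 320 nm; em 665 and 620 nm) after 24 hr antibody incubation. Compounds, 15 concentrations, 0.76% DMSO, were applied to CHO-K1 cells for 3hr at 37C before lysis.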

A short description of assay [2]: qHTS assay to identify small molecule agonists of the hypoxia (HIF-1) signaling pathway (AID 1224846; active = well fitted activation curve with a large enough effect in the signal ratio in the repeat runs, not every such curve was filed as active; the % refers to the signal ratio). The procedure, abridged:
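Beta-lactamase FRET read-out (CCF4-AM substrate) from ME-180 cells carrying an HRE-driven bla reporter, after 17 hrs compound exposure at 37C/5% CO2. Cells were seeded at 2,000 per well in 0.5% dialyzed FBS medium and preincubated 5 hrs.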
In general terms: In qHTS, concentration-response curves come from the screen itself.

Assay [3] in a line: qHTS assay to identify small molecule agonists of H2AX - cell viability counter screen (AID 1224847; calls by dose curve; note: nearly all actives have a fitted effect of over 30% in size; note: potency is the fitted concentration of half-maximal effect; for activity change, negative = cytotoxicity: top concentration of the series differs between compounds). The procedure, abridged:
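Quantitative HTS viability measurement: CHO-K1 wild-type cells in serum (10% FBS) medium, short 3 hr drug exposure at 37C with 0.76% DMSO, CellTiter-Glo luminescent detection.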

Assay [4] can be described thus: qHTS assay to identify small molecule antagonists of the estrogen related receptor (ERR) signaling pathway from Tox21 library (AID 1224848). Note: nearly all actives have a fitted effect of over 50% in size. Note: potency is the fitted concentration of half-maximal effect. In short, it runs like this: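 ERR cell line, 2,000 cells/well. 6 h settle, then compound (DMSO) added; 18 h at 37 C; ONE-Glo luminescence after 30 min RT.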
Assay [5] can be described thus: qHTS assay to identify small molecule agonists of the estrogen related receptor (ERR) signaling pathway from Tox21 library (AID 1224849; calls by dose curve; note: nearly all actives have a fitted effect of over 15% in size). The settings on record: ERR reporter cell line, ONE-Glo luciferase, 18 h; at 92.4 µM (top of the series) unless noted. In short, it runs like this:
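Luminescence readout (ONE-Glo, 30 min RT) after 18 h compound exposure at 37 C of NTP-supplied ERR reporter cells; cells were plated 6 h before compound addition by pin tool.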

Assay [6] can be described thus: qHTS RealTime-Glo MT Cell Viability Assay in HepG2 cells - 24 hour (AID 1224867). Note: nearly all actives have a fitted effect of over 50% in size. Note: potency is the fitted concentration of half-maximal effect. The procedure, abridged:
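Tox21 10K library screened in qHTS format on HepG2 cells carrying RealTime-Glo reagents. Compounds were added after a 5 h preincubation, and the luminescent signal from continuous culture was measured repeatedly during 40 h treatment.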

Assay [7] can be described thus: qHTS RealTime-Glo MT Cell Viability Assay in HEK293 cells - 32 hour (AID 1224868). For activity change, negative = cytotoxic: top concentration of the series differs between compounds. Note: nearly all actives have a fitted effect of over 50% in size. Note: potency is the fitted concentration of half-maximal effect. In short, it runs like this:
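Luminescence generated by NanoLuc from substrate produced by living HEK293 cells served as the viability signal. Each value reflects the reading at its stated time point during continuous 40 h compound exposure at 37 C.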

Assay [8] can be described thus: A CellTox Green Cytotoxicity Assay to monitor cytotoxicity in HEK293 cells - 0 hour (AID 1224869). Note: nearly all actives have a fitted effect of over 50% in size. The procedure, abridged: (§1)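 Read-out: fluorescence of a cell-impermeant cyanine dye staining DNA of dead cells, proportional to cytotoxicity. HEK293, 600 cells/well with reagent, compound (23 nL DMSO) added after 5 h; reads at 0, 8, 16, 24, 32, 40 h.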
Assay [9] is described as follows: qHTS RealTime-Glo MT Cell Viability Assay in HepG2 cells - 40 hour (AID 1224870). Note: nearly all actives have a fitted effect of over 50% in size. Note: potency is the fitted concentration of half-maximal effect. In short, it runs like this:
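Real-time viability: cells seeded at 600 per well together with NanoLuc and cell-permeant prosubstrate, compounds added after 5 h incubation. Luminescence tracked at 0, 8, 16, 24, 32 and 40 h of exposure.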

Assay [10] can be described thus: A CellTox Green Cytotoxicity Assay to monitor cytotoxicity in HEK293 cells - 40 hour (AID 1224871). Note: nearly all actives have a fitted effect of over 45% in size. The procedure, abridged:
as §1
% is set by controls: 0 for no effect and ±100 for the full control effect.

Take `CC(COC(=O)c1ccccc1)OC(=O)c1ccccc1` (stereo unspecified): the Potency entry in assay [1], in [3], in [4], in assay [6], in [7] and in assay [8] was “inactive” in each case. For the same compound, the Potency entry in assay [9] and in [10] was “inactive” throughout. The result in assay [2] was inactive. Also, the activity change, positive = activation in [5] is 6.72%.
Turning to `CCC1CCCCC1`, the Potency result in assay [1], in assay [3], in [4], in assay [6], in [7] and in assay [8] was “inactive” each time. Further, the Potency result in assay [9] and in assay [10] was “inactive” throughout. Moreover, the call in assay [2] was inactive. The activity change, positive = activation in assay [5] was 11.4%.
Turning to `COc1ccccc1OCCNCC(O)COc1cccc2[nH]c3ccccc3c12` (stereo unspecified), the Potency entry in assay [1] and in assay [8] was “inactive” in each case. The compound was called inactive in [2]. Besides, the Potency was 49.2 µM (active) in [3]; 26.6 µM (active) in assay [4]; 21.3 µM (active) in assay [6]; 16.9 µM (active) in [7]; 23.9 µM (active) in assay [9]. The activity change, positive = activation in assay [5] is -52.7% [at 42.5 µM].
As to `CO[Si](CCC1CCC2OC2C1)(OC)OC` (stereo unspecified), the Potency entry in assay [1], in assay [3], in assay [4], in assay [6], in [7] and in [8] was “inactive” each time. In addition, the Potency entry in [9] and in [10] was “inactive” in each case. In assay [2], the compound was classed as inactive. In addition, in [5], the activity change, positive = activation was 0.732%.
On to `CCCC(=O)OCC(COC(=O)CCC)OC(=O)CCC`, for which the Potency entry in assay [1], in [3], in assay [4], in assay [6], in [7] and in assay [8] was “inactive” throughout. Also, the Potency entry in assay [9] and in [10] was “inactive” each time. Besides, in assay [2], the result was inactive. Further, in [5], the activity change, positive = activation is -2.08%.
Turning to `CC1(C)C(=O)N(Br)C(=O)N1Br`, the Potency result in [1], in assay [3], in assay [4], in assay [6], in assay [7] and in assay [8] was “inactive” in each case. In addition, the Potency result in [9] and in assay [10] was “inactive” in each case. Further, the compound was called inactive in assay [2]. The activity change, positive = activation in assay [5] was 3.41%.
In the case of `OCCCCl`, the Potency result in assay [1], in [3], in [4], in assay [6], in [7] and in [8] was “inactive” in each case. Also, the Potency result in assay [9] and in assay [10] was “inactive” throughout. The compound was classed as inactive in assay [2]. The activity change, positive = activation in assay [5] is -6.99%.
For `CCCCCCCC/C=C/CCCOC(C)=O`, the Potency entry in assay [1], in [3], in assay [4], in assay [6], in assay [7] and in assay [8] was “inactive” in each case. The Potency result in assay [9] and in assay [10] was “inactive” throughout. For the same compound, the compound was classed as inactive in assay [2]. Also, the activity change, positive = activation in [5] was 1.58%.
With `Cn1cccc1`, the Potency entry in [1], in [3], in assay [4], in assay [6], in [7] and in assay [8] was “inactive” in each case. Further, the Potency result in assay [9] and in assay [10] was “inactive” each time. In addition, the compound was classed as inactive in [2]. Moreover, in [5], the activity change, positive = activation is -4.51%.
`c1cc[nH]c1`: the Potency result in [1], in [3], in assay [4], in assay [6], in assay [7] and in assay [8] was “inactive” in each case. The Potency result in assay [9] and in [10] was “inactive” throughout. The result in assay [2] was inactive. Moreover, the activity change, positive = activation in assay [5] is -5.69%.
With `C=CC(=C)CC/C=C(\C)CCC=C(C)C`, the activation (H2AX phosphorylation) in [1] was -0.467% [at 31.6 µM]. The activation in assay [2] is -0.763% [at 15.8 µM]. Further, the activity change, negative = cytotoxicity in assay [3] is 2.41% [at 31.6 µM]; in assay [6] it was 0.599% [at 15.8 µM]. In assay [4], the activity, negative = inhibition is -7.19% [at 19 µM]. Besides, the activity change, positive = activation in assay [5] is -3.55% [at 19 µM]. Further, the activity change, negative = cytotoxic in [7] is -12.8% [at 15.8 µM]; in assay [9], -6.2% [at 15.8 µM]. The cytotoxicity in assay [8] is 0.448% [at 15.8 µM]. The cytotoxicity increase in assay [10] was 4.27% [at 15.8 µM].
Consider `CN1CN(C)CN(C)C1`, for which the Potency result in [1], in assay [3], in assay [4], in assay [6], in [7] and in [8] was “inactive” in each case. Moreover, the Potency result in [9] was “inactive”. The compound was classed as inactive in assay [2]. For the same compound, the activity change, positive = activation in [5] was 7.33%.
For the compound `CC1=CP(=O)(c2ccccc2)CC1` (stereo unspecified), the Potency entry in assay [1], in [3], in [4], in [6], in assay [7] and in assay [8] was “inactive” throughout. Besides, the Potency entry in assay [9] and in [10] was “inactive” throughout. For the same compound, the call in assay [2] was inactive. Moreover, in assay [5], the activity change, positive = activation is -5.03%.
With `ClC/C=C\CCl`, the Potency entry in [1], in [3], in assay [4], in assay [6], in [7] and in assay [8] was “inactive” throughout. Moreover, the Potency result in assay [9] and in [10] was “inactive” each time. In addition, the compound was called inactive in assay [2]. For the same compound, the activity change, positive = activation in assay [5] is -4.37%.
`CC[N+](CC)(CC)Cc1ccccc1`: the Potency result in [1], in [3], in assay [4], in assay [6], in assay [7] and in [8] was “inactive” in each case. Further, the Potency entry in [9] and in assay [10] was “inactive” in each case. For the same compound, the compound was classed as inactive in assay [2]. For the same compound, the activity change, positive = activation in assay [5] is -4.7%.
Take `CCCCCCCCCCCCCCCCCO`: in assay [1], the activation (H2AX phosphorylation) is -3.22% [at 31.6 µM]. For the same compound, in assay [2], the activation was -0.342% [at 15.8 µM]. The activity change, negative = cytotoxicity in assay [3] is -0.549% [at 31.6 µM]; in assay [6], 0.355% [at 15.8 µM]. The activity, negative = inhibition in assay [4] was -9.79% [at 19 µM]. Moreover, the activity change, positive = activation in assay [5] was -4.89% [at 19 µM]. Also, the values for the activity change, negative = cytotoxic in assay [7] and in assay [9] were 6.41% [at 15.8 µM] and -3.35% [at 15.8 µM], respectively. In [8], the cytotoxicity was -13.6% [at 15.8 µM].
Take `CCCCOC(=O)C(C)CC` (stereo unspecified): the Potency result in assay [1], in assay [3], in assay [4], in assay [6], in [7] and in assay [8] was “inactive” throughout. The Potency entry in [9] and in assay [10] was “inactive” each time. Also, the call in assay [2] was inactive. In addition, the activity change, positive = activation in [5] was 6.06%.
On to `CCCCCCCCCCc1ccccc1`, for which the Potency entry in [1], in assay [3], in [4], in [6], in [7] and in assay [8] was “inactive” each time. Moreover, the Potency result in [9] and in assay [10] was “inactive” in each case. The result in assay [2] was inactive. The activity change, positive = activation in [5] is 0.758%.
`Cc1ccc(CCn2c3c(c4cc(Cl)ccc42)CN(C)CC3)cn1`: the Potency entry in assay [1], in assay [3], in assay [4], in assay [6], in assay [8] and in assay [9] was “inactive” throughout. Also, in assay [10], the Potency result was “inactive”. The result in assay [2] was inactive. Moreover, the activity change, positive = activation in assay [5] is 48.3% [at 42.5 µM] (active). In [7], the Potency is 19 µM (active).
For the compound `CCOC(OCC)C(=O)c1ccccc1`, the Potency entry in assay [1], in assay [3], in assay [4], in assay [6], in assay [7] and in [8] was “inactive” in each case. In addition, the Potency result in assay [9] and in assay [10] was “inactive” in each case. Further, the compound was classed as inactive in assay [2]. The activity change, positive = activation in assay [5] was 1.64%.
Take `CCOCOCC`: the Potency result in assay [1], in [3], in [4], in [6], in assay [7] and in assay [8] was “inactive” each time. The Potency result in assay [9] and in assay [10] was “inactive” each time. Further, the call in [2] was inactive. Moreover, the activity change, positive = activation in assay [5] was 0.502%.
For `CC(C)=CCCC(C)O` (stereo unspecified), the Potency result in assay [1], in assay [3], in assay [4], in assay [6], in [7] and in assay [8] was “inactive” throughout. Besides, the Potency entry in assay [9] is “inactive”. Further, the compound was called inactive in assay [2]. Further, in assay [5], the activity change, positive = activation is 0.538%.
